PPARg SRC-1 ag: agonists of human PPARgamma SRC-1 coactivator recruitment. P37231. PPARgamma-SRC-1 coactivator recruitment biochemical assay. activation, % at 8 µM. actives 0.41% (n = 200,000); in the data active = activation above about 19%
Target sequence (P37231 whole entry, looked up): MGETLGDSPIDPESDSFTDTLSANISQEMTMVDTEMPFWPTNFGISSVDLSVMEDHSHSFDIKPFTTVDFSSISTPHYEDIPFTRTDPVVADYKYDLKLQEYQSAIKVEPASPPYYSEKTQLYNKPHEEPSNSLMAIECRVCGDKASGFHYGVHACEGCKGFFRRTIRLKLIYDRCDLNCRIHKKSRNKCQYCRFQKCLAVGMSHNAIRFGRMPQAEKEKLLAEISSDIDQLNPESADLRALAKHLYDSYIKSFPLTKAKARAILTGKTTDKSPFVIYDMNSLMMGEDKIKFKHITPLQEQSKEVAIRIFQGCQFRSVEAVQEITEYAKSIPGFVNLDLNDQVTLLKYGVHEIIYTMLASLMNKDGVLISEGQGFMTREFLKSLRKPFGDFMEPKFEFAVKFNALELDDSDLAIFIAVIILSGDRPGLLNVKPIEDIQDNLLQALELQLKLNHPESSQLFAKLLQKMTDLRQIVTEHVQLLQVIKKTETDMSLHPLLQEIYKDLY
TR-FRET SRC-2 ct: counter-screen for PPARgamma SRC-2 recruitment agonists: TR-FRET artefact. hits give high values. TR-FRET ratio at 8 µM. actives 0.4% (n = 200,000). AID 1049
SRC3 TRFRET art: TR-FRET artefact, counter-screen to PPARgamma/SRC-3 agonist assay | TR-FRET ratio at 8 µM | actives 0.39% (n = 99,000) | PPARgamma/SRC-3 format; hits give high values | AID 1048
PPARg SRC3 recr: promotes SRC-3 coactivator recruitment by human PPARgamma; P37231; biochemical PPARgamma/SRC-3 coactivator recruitment assay; activation, % at 8 µM; actives 0.26% (n = 200,000); AID 731; in the data active = activation above about 23%
SRC1 TRFRET art: counter-screen for PPARgamma SRC-1 recruitment agonists: TR-FRET artefact. TR-FRET detection artefact counter-screen, emission ratio; hits give high values. actives 0.34% (n = 99,000). AID 1051. TR-FRET ratio at 8 µM; in the data active = TR-FRET ratio above about 2300
PPARg SRC-2 ag: promotes SRC-2 coactivator recruitment by human PPARgamma. actives 0.34% (n = 200,000). AID 1032. PPARgamma LBD-SRC-2 recruitment, biochemical. activation, % at 8 µM. P37231; in the data active = activation above about 22%
Of the large screens only hits and unclear results are named; the others gave an inactive call. This is a sample that favours compounds with a hit; in the whole collection about 0.9% have one here. Rule as the data show it, unless noted: active = TR-FRET ratio above about 2000; inactive = the rest.

N#Cc1cc2c(nc1SCc1ccccc1)CCC2	PPARg SRC-1 ag 85 (no result: SRC3 TRFRET art, SRC1 TRFRET art)
Cc1ccc(-c2nnc(NC3CCCCC3)c3ccccc23)cc1S(=O)(=O)N1CCN(C)CC1	none (no result: SRC3 TRFRET art, SRC1 TRFRET art)
CC(C)CCNC(=O)NC(=O)COC(=O)/C=C/c1cccc([N+](=O)[O-])c1	none
O=C(Nc1nc2ccccc2c(=O)[nH]1)c1ccccc1SCc1ccccc1	SRC3 TRFRET art 2104
CC1=Nc2ccccc2N=C(NC(=O)c2ccccc2)C1c1ccccc1 (stereo not given)	none
O=C(Nc1ccccn1)c1cc(-c2cccc(Cl)c2)nc2ccccc12	SRC3 TRFRET art 2298, SRC1 TRFRET art 2351
O=C(CSc1cn(Cc2ccccc2)c2ccccc12)Nc1nccs1	TR-FRET SRC-2 ct 3013 (no result: SRC3 TRFRET art, SRC1 TRFRET art)
COc1cc(C#N)c(NC(=S)N2CCOCC2)cc1OC	TR-FRET SRC-2 ct 2021
CSCCNC(=O)c1cccc(Cl)c1	none
CCOC(=O)c1c(NC(=O)CSc2nc3ccccc3s2)sc(C(C)=O)c1C	TR-FRET SRC-2 ct 2122 (no result: SRC3 TRFRET art, SRC1 TRFRET art)
COc1ccc(C2(C)NC(=O)N(CC(=O)Nc3ccc(-c4nc5ccc(C)cc5s4)cc3)C2=O)cc1 (stereo not given)	SRC3 TRFRET art 2403, SRC1 TRFRET art 2469
CNC(=O)CSc1nnc(C2CC2)n1-c1ccccc1	none
CC(C)c1nnc(NC(=O)c2cccc(NC(=O)C(F)(F)F)c2)s1	TR-FRET SRC-2 ct 1976
CCOC(=O)C1=C(C)Nc2ccccc2N=C1NC(=O)c1ccc(Cl)c(S(=O)(=O)N2CCCC2)c1	SRC3 TRFRET art 2223
O=C(CSc1nnc2c3ccccc3c3ccccc3c2n1)Nc1ccccc1	PPARg SRC-1 ag 64 (no result: SRC3 TRFRET art, SRC1 TRFRET art)
Cn1c(=O)n(C)c2cc(NC(=O)c3ccccc3[N+](=O)[O-])c(Br)cc21	TR-FRET SRC-2 ct 1997
CCOc1cc(CNc2ccc(N3CCN(C(C)=O)CC3)cc2)cc(Br)c1OC	PPARg SRC-2 ag 22
Cc1cc(=O)[nH]c(N/N=C/c2ccc(OC(=O)c3ccco3)cc2)n1	none
O=C(C1=C(O)C(=O)N(CCN2CCOCC2)C1c1cccnc1)c1cc2ccccc2o1 (stereo not given)	none (no result: SRC3 TRFRET art, SRC1 TRFRET art)
COc1ccc(-c2oc3ncnc(NCCCN4CCOCC4)c3c2-c2ccc(OC)cc2)cc1	none (no result: SRC3 TRFRET art, SRC1 TRFRET art)
CCOc1ccc(-c2nn(-c3ccccc3)cc2/C=C2\SC(=S)N(C3CCS(=O)(=O)C3)C2=O)cc1 (stereo not given)	none (no result: SRC3 TRFRET art, SRC1 TRFRET art)
COc1ccc(-n2c(SCCC#N)nnc2-c2cc(Cl)ccc2OC)cc1Cl	TR-FRET SRC-2 ct 2116 (no result: SRC3 TRFRET art, SRC1 TRFRET art)
Cc1onc(-c2c(Cl)cccc2Cl)c1C(=O)N1C=CC(C(F)(F)F)=NCC1	none (no result: SRC3 TRFRET art, SRC1 TRFRET art)
CCCCC(=O)Nc1nc2ccc3nc(C)sc3c2s1	TR-FRET SRC-2 ct 1978 (no result: SRC3 TRFRET art, SRC1 TRFRET art)
N#C/C(=C\c1cccc2ccccc12)c1nn(-c2ccccc2)c(N)c1C#N	PPARg SRC-1 ag 19 (no result: SRC3 TRFRET art, SRC1 TRFRET art)
O=C(C1=C[C@@H](c2ccc(C(F)(F)F)cc2)C[C@@H](OCc2ccc(CO)cc2)O1)N1CCOCC1	PPARg SRC-2 ag 24
CC(=O)Nc1ccc(C(=O)Nc2ccc(S(=O)(=O)N3CCCC3)cc2)cc1	none
O=C(CSc1nnc(Cc2csc(Nc3cccc(Cl)c3)n2)o1)N1CCc2ccccc21	TR-FRET SRC-2 ct 2013 (no result: SRC3 TRFRET art, SRC1 TRFRET art)
COc1cc(/C=N/Nc2nc3ccccc3[nH]2)ccc1O	none
NNc1nc2c(-c3ccc(F)cc3)nnn2c2ccccc12	PPARg SRC-1 ag 24
O=C(CSc1ncnc2scc(-c3ccccc3)c12)N1CCN(c2ccccc2F)CC1	SRC3 TRFRET art 2200
Cc1ccc2nc(N3C(=O)C(O)=C(C(=O)c4ccco4)C3c3cccs3)sc2c1 (stereo not given)	PPARg SRC-1 ag 38, TR-FRET SRC-2 ct 2260, PPARg SRC3 recr 64, PPARg SRC-2 ag 47 (no result: SRC3 TRFRET art, SRC1 TRFRET art)
CNC(=S)N1N=C(c2ccc(C)cc2)CC1c1ccc(N(C)C)cc1 (stereo not given)	SRC3 TRFRET art 2431, SRC1 TRFRET art 2359
CS(=O)(=O)c1ncc(CO)n1Cc1ccccc1	none
CCN(CC)c1ccc(NC(=S)Nc2ccc(F)cc2)cc1	none
CCCCn1c(NC(=O)c2ccccc2Cl)c(C#N)c2nc3ccccc3nc21	none (no result: SRC3 TRFRET art, SRC1 TRFRET art)
Oc1ccc(Cl)cc1C1=NNC(c2cc(Br)cc3c2OCOC3)C1 (stereo not given)	SRC1 TRFRET art 2488
Cc1[nH]c2ccccc2c1C(=O)CSc1n[nH]c(N)n1	none
COc1ccc(CCNC(=O)C(=O)NCc2cccs2)cc1OC	none
O=C(COc1ccc2ccccc2c1)NNC(=O)Cc1ccccc1	PPARg SRC-1 ag 65, SRC1 TRFRET art 2551
O=C(c1cc(-c2ccccn2)nc2c(Cl)cccc12)N1CCN(C(=O)C2CCCO2)CC1 (stereo not given)	none (no result: SRC3 TRFRET art, SRC1 TRFRET art)
O=C(Nc1ccc(N2CCCCC2)cc1)c1cncc(Br)c1	PPARg SRC-1 ag 20 (no result: SRC3 TRFRET art, SRC1 TRFRET art)
Cc1ccc(NC(=S)NCCc2ccccc2)nc1	none
CC(=O)c1ccc(Oc2cnccn2)cc1	none
N#Cc1c(NC(=O)c2ccccc2Cl)n(Cc2ccccc2)c2nc3ccccc3nc12	PPARg SRC-1 ag 21, PPARg SRC3 recr 62
CCOC(=O)Cc1csc(NC(=O)CSc2nc(-c3ccccc3)c(C#N)c(=O)[nH]2)n1	none
Cc1ccc(S(=O)(=O)N2CCCC(C(=O)N(Cc3cccs3)C3CC3)C2)cc1 (stereo not given)	TR-FRET SRC-2 ct 2180
O=[N+]([O-])c1ccc(COc2cccc(CNc3ccc(F)cc3)c2)cc1	none
COc1ccc(C2CC(=O)c3sc(NC(C)=O)nc3C2)cc1 (stereo not given)	none
CNc1cnn(-c2ccc(C)cc2)c(=O)c1Cl	none (no result: SRC3 TRFRET art, SRC1 TRFRET art)
O=C(Cc1cccc(C(F)(F)F)c1)NCc1ccc(Cl)cc1Cl	none
Cn1c(=O)cc(SCC(=O)NCCC2=CCCCC2)c2ccc(Cl)cc21	none
Cc1ccc(NC(=O)c2sc3ccccc3c2Cl)nc1	PPARg SRC-1 ag 36 (no result: SRC3 TRFRET art, SRC1 TRFRET art)
Cn1ccnc1C1CCCCN1Cc1nc(-c2ccc3c(c2)OCO3)no1 (stereo not given)	PPARg SRC-1 ag 38, SRC1 TRFRET art 3563
COc1ccc(C2Nc3ccccc3C(=O)N2c2ccccc2)cc1CSc1ccccn1 (stereo not given)	SRC3 TRFRET art 2243
COc1ccc(NC(=O)CSc2ccc3c4c(cccc24)C(=O)c2ccccc2-3)cc1	PPARg SRC3 recr 43 (no result: SRC3 TRFRET art, SRC1 TRFRET art)
CN(C)S(=O)(=O)c1cccc(NC(=O)c2cc(-c3cccs3)nc3ccccc23)c1	TR-FRET SRC-2 ct 2036, SRC3 TRFRET art 2449
c1ccc2[nH]c3cc4ncnc4cc3nc2c1	PPARg SRC-1 ag 22
CC(=O)Nc1ccc(S(C)(=O)=O)c(C)c1	none
O=C(Nc1ccc(N2CCCCC2)cc1)c1ccccc1	PPARg SRC-1 ag 19 (no result: SRC3 TRFRET art, SRC1 TRFRET art)
Cc1cc(F)ccc1S(=O)(=O)Nc1ccccc1C(=O)NCc1cccnc1	none
Cc1cccc(-c2nnc(SCC#N)n2-c2cccc(Cl)c2)c1	none (no result: SRC3 TRFRET art, SRC1 TRFRET art)
N=c1c(C(=O)NCC2CCCO2)cc2c(=O)n3ccccc3nc2n1Cc1cccnc1 (stereo not given)	none
COc1cccc(C2C(C(=O)c3ccc(C)o3)=C(O)C(=O)N2CCCN(C)C)c1 (stereo not given)	none (no result: SRC3 TRFRET art, SRC1 TRFRET art)
CNC(=S)N1N=C(c2ccc(C)cc2)CC1c1ccc(OC)cc1 (stereo not given)	none (no result: SRC3 TRFRET art, SRC1 TRFRET art)
Cc1cccc2nc(-c3ccccc3)nc(N3CCC(O)(c4ccc(Cl)cc4)CC3)c12	TR-FRET SRC-2 ct 2045
CNC(=S)N1N=C(c2ccc(C)cc2)CC1c1cc(OC)ccc1OC (stereo not given)	SRC3 TRFRET art 2547, SRC1 TRFRET art 2589
